Bioassay records (PubChem)
IMPase Li cell – cell-permeable IMPase inhibitors with lithium potentiation | CHO-M1 cells, IP1 TR-FRET (IP-One), carbachol + lithium | Potency, µM (top dose mostly 59.4 µM), for the others: at the highest dose activity, negative = IMPase inhibition, actives largely listed as inhibitors | 210,000 tested, 0.35% active | AID 1457;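 further: IP1 builds up when IMPase is blocked and the TR-FRET signal falls; potency means the concentration at half of the fitted maximal effect; plate controls were basal vehicle for no effect and high inhibitor control for full effect; nearly all actives have a fitted effect of over 50% in size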
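CHO-M1, 2000 cells/well, 16–30 h culture; cpd + low Li+, 30 min 37C; lysis with d2-IP1/Eu-anti-IP1 Ab, 10 min RT; TR-FRET 665/620 ratio and 620 channel; AC50 via Hill.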
PNC assembly inh – inhibitors of perinucleolar compartment assembly; 140,000 tested, 3.1% active; activity change (PNC), negative = inhibition, % at 10 µM; PC3M PTB-GFP, PNC prevalence imaging, 16 h; stronger effect = lower value;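 active means readout at or below -70, meaning at least 70% loss of cells showing the perinucleolar compartment, a nuclear body marking cancer cells; inconclusive means readout between -30 and a set limit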;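 further: plate controls were DMSO wells for no effect and camptothecin positive control wells for full effect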
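Read-out is percentage of cells bearing a perinucleolar compartment, from automated 20x imaging of fixed, Hoechst-stained PC3M PTB-GFP cells. Cells were seeded 4 h, then exposed 16 h to compound (23 nl of library stock) in duplicate plates.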
HPGD block – inhibitors of human 15-hydroxyprostaglandin dehydrogenase (HPGD); purified HPGD, NADH fluorescence kinetic, PGE2 substrate; Potency, µM, inactives show at the highest dose activity change, negative = inhibition, most hits filed as inhibitors; 150,000 tested, 4.3% active; active means well fitted inhibition curve with a large enough effect, not every such curve was filed as active; inconclusive means small, poorly fitted or top-dose-only effect, or another doubt; inactive means no such curve, though single readings can be large or run the other way; further: potency means the concentration at half of the fitted maximal effect
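NADH formation kinetics: reaction with 30 uM PGE2 and 1 mM NAD+ (final), 20 nM enzyme, Tris-HCl pH 8 with Tween 20, after 15 min compound preincubation at room temperature. Fluorescence change, last versus first of five reads.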
ALDH1A1 block – inhibitors of human aldehyde dehydrogenase 1A1; Purified ALDH1A1, NADH fluorescence, propionaldehyde substrate; AID 1030; P00352; Potency, µM (doses to about 75.3 µM), for inactives: top-dose activity, negative = inhibition, usual class: inhibitors; 220,000 tested, 7.3% active; active means well fitted inhibition curve with a large enough effect, not every such curve was filed as active; inconclusive means small, poorly fitted or top-dose-only effect, or another doubt; inactive means no such curve, though single readings can be large or run the other way;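 further: potency means the concentration at half of the fitted maximal effect; plate controls were no enzyme wells and a reference inhibitor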
ALOX12 inhib – blocks human 12-lipoxygenase activity | P18054 | purified 12-hLO, xylenol orange hydroperoxide absorbance | Potency, µM (series often up to 57.1 µM), for the others: at the top dose activity change, negative = inhibition, hits mostly inhibitors | 150,000 tested, 0.12% active | AID 1452; further: potency means the concentration at half of the fitted maximal effect; nearly all actives have a fitted effect of over 55% in size
Target sequence (P18054 whole entry, looked up): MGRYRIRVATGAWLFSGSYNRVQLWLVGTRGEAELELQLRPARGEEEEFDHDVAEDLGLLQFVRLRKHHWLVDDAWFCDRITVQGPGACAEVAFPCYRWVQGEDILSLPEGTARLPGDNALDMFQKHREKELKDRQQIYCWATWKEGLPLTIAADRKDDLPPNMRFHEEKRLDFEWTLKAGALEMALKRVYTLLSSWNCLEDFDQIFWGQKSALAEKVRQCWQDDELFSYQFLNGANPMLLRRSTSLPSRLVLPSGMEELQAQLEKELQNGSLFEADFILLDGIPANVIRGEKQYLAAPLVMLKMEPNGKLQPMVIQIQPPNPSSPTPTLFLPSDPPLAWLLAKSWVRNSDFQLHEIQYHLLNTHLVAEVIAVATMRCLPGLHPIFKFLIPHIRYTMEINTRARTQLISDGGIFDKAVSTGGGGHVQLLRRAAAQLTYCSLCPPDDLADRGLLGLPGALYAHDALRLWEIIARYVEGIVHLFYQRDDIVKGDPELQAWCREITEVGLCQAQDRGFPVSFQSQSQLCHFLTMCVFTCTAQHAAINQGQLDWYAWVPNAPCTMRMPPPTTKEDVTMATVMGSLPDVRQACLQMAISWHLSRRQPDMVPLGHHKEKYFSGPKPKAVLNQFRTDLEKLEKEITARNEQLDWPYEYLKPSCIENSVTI
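Purified human 12hLO (150 nM final) was preincubated with compounds for 15 min at room temperature in 25 mM Hepes pH 7.0, 0.01% Triton X-100, then reacted with 40 uM arachidonic acid for 30 min. Hydroperoxide was detected with ferrous iron/xylenol orange.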
IMPase inh – membrane-permeable compound that blocks inositol monophosphatase; inhibition (IP1 accumulation), % at 46.1 µM; CHO-M1 cells, IP1 accumulation, HTRF TR-FRET ratio; AID 901; P97697; 120,000 tested, under 10 active; active means well fitted curve in the direction sought with a large enough effect in the signal ratio, not every such curve was filed as active; inconclusive means small, poorly fitted or top-dose-only effect, or a change in a side signal; inactive means no such curve, though single readings can be large or run the other way; the % refers to the signal ratio;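 further: cells stimulated with carbachol in lithium chloride buffer; plate controls were DMSO basal wells for no effect and reference inhibitor wells for full effect; higher means more IMPase inhibition seen as more IP1 and lower FRET ratio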
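Seeded CHO-M1 cells were dosed with compound at up to 46 uM, stimulated with carbachol for 30 min, then lysed in IP-One detection reagents. Higher IP1 lowers the TR-FRET signal.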
Starred values were filed as active, the others as inactive; u = inconclusive; x = no result given; [ ] = another dose, or the depositor's remark. An excerpt weighted towards active compounds, which were near 11% of everything screened. Unless noted, the call rests on the fitted dose curve; in most records, active means well fitted curve in the direction sought with a large enough effect; inconclusive means small, poorly fitted or top-dose-only effect, or another doubt; inactive means no such curve, though single readings can be large; an effect the other way counts as inactive or inconclusive. Unless noted, on the % scale 0 is the no-effect control and ±100 the full control effect.

SMILES	IMPase Li cell	PNC assembly inh	HPGD block	ALDH1A1 block	ALOX12 inhib	IMPase inh
Cc1oc(=O)c(NC(=O)c2ccccc2)cc1C(=O)c1ccccc1	8.6%[38.3 µM]	25.4	-14.6%	17.8µM*	-6.9%	6.6
CC(=O)Nc1ccc(S(=O)(=O)NCC2CCC(C(=O)N3CCCCCC3)CC2)cc1 (configuration not stated)	-10.1%[38.3 µM]	38.2	7.08µM*	22.4µM*	3.7%	1.2
COCCn1c(SCC(=O)N2CCCc3ccccc32)nnc1-c1ccco1	25.1%[38.3 µM]	u	-8.7%	-1.5%	2.0%	0.5
COc1ccc(C(CNC(=O)c2ccc(S(=O)(=O)N(C)C)cc2)N2CCCC2)cc1 (configuration not stated)	16.0%	x	x	4.47µM*	x	x
N#CCSc1nc2cc(C(=O)N3CCC(C(N)=O)CC3)ccc2c2nc3ccccc3n12	15.5%[38.3 µM]	u	-14.0%	28.2µM*	-0.2%	1.2
NC(=O)N/N=C/c1coc2ccc(O)cc2c1=O	x	x	x	17.8µM*	x	x
COc1ccc(C(=O)NC(=S)Nc2ccc3c4c(cccc24)CC3)cc1OC	2.6%	u	-14.7%	12.6µM*	2.2%	x
CC(=O)Nc1ccc(C(=O)Nc2ccc(S(=O)(=O)NCC3CCCO3)cc2)cc1 (configuration not stated)	-4.0%[38.3 µM]	10.5	-10.7%	-0.8%	-4.6%	6.6
Cc1ccccc1C(=O)NC(=S)Nc1ccccc1C(F)(F)F	5.8%[38.3 µM]	-26.5	-6.7%	12.6µM*	u	-0.8
O=C(O)c1sc2cc(C(F)(F)F)cnc2c1-c1ccccc1	-5.0%[38.3 µM]	-13.7	-16.2%	2.6%	-1.9%	-5.1
O=C(CN1CCN(S(=O)(=O)c2ccc(Br)cc2)CC1)N/N=C/c1ccc(Cl)c([N+](=O)[O-])c1	8.5%	74.6	-8.3%	20µM*	1.7%	x
COCCn1c(=O)c(C)nc2cnc(N3CCNCC3)nc21	-2.5%	x	u	u	-9.1%	x
COc1cccc(/C=N/NC(=O)C(=O)NCc2cccnc2)c1OC	6.1%	x	x	15.8µM*	x	x
Cc1cccc(CN2CCN(CC(=O)O)C2=O)c1	11.2µM*	-0.1	-17.4%	u	-14.8%	u
COc1ccccc1C1NC=C([N+](=O)[O-])C=C1[N+](=O)[O-] (configuration not stated)	8.9%	16.1	3.55µM*	8.91µM*	-7.5%	x
Cc1ccc(S(=O)(=O)n2ccc3cccnc32)cc1	8.8%	-100.0*	-7.7%	3.1%	-3.8%	-4.4
CC(=O)OC[C@@H]1O[C@@H](O/N=C2/C[C@@H](O)[C@@H](O)[C@@H]3[C@@H]4C(=O)N(Cc5ccc6c(c5)OCO6)C(=O)[C@H]4CC[C@H]23)[C@H](OC(C)=O)[C@H](OC(C)=O)[C@@H]1OC(C)=O	x	x	x	6.8%[13.5 µM]	x	x
Cc1ccccc1-c1cc(NCc2ccccc2)ncn1	4.3%	x	x	-3.9%	x	x
COc1ccc(NCc2nnc(SCC(=O)N3CCCc4ccccc43)n2C)cc1	14.1%[38.3 µM]	21.5	-12.9%	3.16µM*	-8.0%	8.1
COc1ccc(S(=O)(=O)N(C)c2ccc(C(=O)NCC3CCCO3)cc2)cc1 (configuration not stated)	-17.3%[38.3 µM]	u	2.82µM*	-8.3%	-1.4%	1.3
CCOC(=O)c1cc2c(C)n(-c3ccc(OCC)cc3)c(C)c2cc(C(=O)OCC)c1=O	1.8%	16.4	-4.4%	25.5%	1.0%	-2.1
O=C(c1ccco1)N1CCC[C@@]2(CCN(Cc3ccccc3)C2)C1	7.6%	x	-6.1%	-12.3%	5.2%	x
CCN1C(=O)N[C@@H](c2ccccc2)C1=O	-5.1%	x	-3.0%	0.6%[20.9 µM]	-5.2%[25.6 µM]	2.7[20.6 µM]
O=C(CSc1nnnn1-c1cccc2c1CCCC2)N1CCCCC1	2.4%	u	u	31.6µM*	-6.7%	-3.0
Cc1cc(C(=O)NCCC2=CCCCC2)ccc1[N+](=O)[O-]	8.8%	x	x	25.1µM*	x	x
O=C(N/N=C/c1cccc(C(F)(F)F)c1)C1CCN(c2ncc(C(F)(F)F)cc2Cl)CC1	-0.1%[38.3 µM]	41.3	-10.0%	32.2%	6.7%	4.6
CCCCN1C(=O)C(O)(CC(=O)c2ccc(C)cc2C)c2cc(Br)ccc21 (configuration not stated)	x	x	x	x	x	11.6
Clc1ccc2c(c1)C(C1=NCCN1)c1ccccc1CS2 (configuration not stated)	11.8%	u	0.0%	14.2%	0.8%	x
